A short description of assay [1]: qHTS RealTime-Glo MT Cell Viability Assay in HEK293 cells - 8 hour (AID 1224887). Also: nearly all actives have a fitted effect of over 50% in size. Also: potency is read from the fitted curve at half-maximal effect. The procedure, abridged:
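600 HEK293 cells per well, dispensed already mixed with RealTime-Glo MT reagents. Compound dosing came 5 h later. The same wells were read for luminescence at 0, 8, 16, 24, 32 and 40 h of exposure at 37 C.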
A general note: qHTS replaces the single test concentration by a dilution series.

Assay [2] in a line: A CellTox Green Cytotoxicity Assay to monitor cytotoxicity in HEK293 cells - 16 hour (AID 1224888). Also: nearly all actives have a fitted effect of over 35% in size. Put shortly: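 Dead-cell fluorescence measured kinetically: asymmetric cyanine dye, HEK293, 600 cells/well, 5 h settle, 23 nL cpd/DMSO, 37 C, reads 0–40 h every 8 h.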
The nature of assay [3]: qHTS RealTime-Glo MT Cell Viability Assay in HepG2 cells - 0 hour (AID 1224889). Also: nearly all actives have a fitted effect of over 50% in size. Put shortly:
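qHTS, HepG2, 600 cells/well, RealTime-Glo (NanoLuc + prosubstrate) added with cells; 5 h preincubation; DMSO compound addition; 37 C; luminescence at 0/8/16/24/32/40 h.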

A short description of assay [4]: A CellTox Green Cytotoxicity Assay to monitor cytotoxicity in HepG2 cells - 8 hour (AID 1224890). Also: nearly all actives have a fitted effect of over 45% in size. Put shortly:
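First, HepG2 cells (600/well) mixed with reagent were plated; second, after 5 h at 37 C they received compounds via pintool; third, fluorescence was measured at 0 h through 40 h at 8 h intervals.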

A short description of assay [5]: qHTS assay to identify small molecule antagonists of the estrogen receptor alpha (ER-alpha) signaling pathway using the BG1 cell line in the presence of 0.1 nM 17-beta-estradiol - cell viability counter screen (AID 1259241). Also: nearly all actives have a fitted effect of over 40% in size. The procedure, abridged: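 In this screen, hormone-deprived VM7Luc4E2 cells were seeded at 4,000 per well, dosed with compound and 0.1 nM estradiol final, and incubated 22 hr at 37C and 5% CO2; fluorogenic live-cell protease signal reported viability.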

A short description of assay [6]: qHTS assay to identify small molecule antagonists of the androgen receptor (AR) signaling pathway using the MDA cell line in the presence of 0.5 nM R1881 - cell viability counter screen (AID 1259242). Also: nearly all actives have a fitted effect of over 45% in size. Put shortly: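 qHTS format. MDA-kb2 (MMTV-luc, AR/GR responsive) + cpd + 0.5 nM R1881 final, 16 hr 37C/0% CO2 → CellTiter-Fluor 30 min → fluorescence intensity.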
Assay [7] deals with Estrogen receptor (Homo sapiens) (UniProt P03372). Put plainly: qHTS assay to identify small molecule antagonists of the estrogen receptor alpha (ER-alpha) signaling pathway using the BG1 cell line in the presence of 0.1 nM 17-beta-estradiol (AID 1259244). Also: nearly all actives have a fitted effect of over 50% in size. The procedure, abridged:
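Reporter is a stably transfected luciferase under four estrogen responsive elements in VM7Luc4E2 cells expressing native full-length ER-alpha; inhibition of 0.1 nM (final) 17beta-estradiol-driven signal over 22 h is read by luminescence.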

A short description of assay [8]: qHTS assay to identify small molecule HDAC inhibitors (AID 1259364). Also: potency is read from the fitted curve at half-maximal effect.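 Also: wild-type HCT-116 cells with endogenous class I/II HDAC activity; nearly all actives have a fitted effect of over 45% in size.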 The procedure, abridged:
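Quantitative high-throughput format: overnight-seeded HCT-116 cells got compounds for 2 hr at 37C; HDAC-Glo I/II reagent added, 30 min RT, luminescence measured.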

Assay [9] can be described thus: qHTS assay to identify small molecule agonists of the sonic hedgehog signaling (Shh) pathway - cell viability counter screen (AID 1259366). Also: nearly all actives have a fitted effect of over 50% in size. Put shortly:
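In quantitative high-throughput format, 3T3 Gli1-Luc cells were exposed to compounds for 24hr and multiplexed for viability using CellTiter-Fluor, incubated 1hr at 37C before the fluorescence read.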

Assay [10] can be described thus: qHTS assay to identify small molecule antagonists of the sonic hedgehog signaling (Shh) pathway - cell viability counter screen (AID 1259367). Also: nearly all actives have a fitted effect of over 55% in size. Also: potency is read from the fitted curve at half-maximal effect. Put shortly: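 CellTiter-Fluor signal in conditioned medium-stimulated 3T3 Gli1-Luc cells, 23 hr compound exposure, 37C.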
A short description of assay [11]: qHTS assay to identify small molecule agonists of the sonic hedgehog signaling (Shh) pathway (AID 1259368; calls by dose curve; also: nearly all actives have a fitted effect of over 15% in size; also: potency is read from the fitted curve at half-maximal effect). Put shortly: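 Quantitative high-throughput format using a Gli1-driven firefly luciferase reporter line derived from NIH/3T3 cells. After a 24 hr compound treatment at 37 C and 5% CO2, luminescence reported Gli1 response element activity.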
Assay [12] deals with Estrogen receptor beta (Homo sapiens) (UniProt Q92731). Description: qHTS assay to identify small molecule agonists of the estrogen receptor beta (ER-beta) signaling pathway (AID 1259377; active = well fitted activation curve with a large enough effect in the signal ratio in the repeat runs, not every such curve was filed as active; the % refers to the signal ratio). Put shortly:
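Reporter cells (HEK293T, ER-beta-UAS-bla) receive compounds or DMSO after a 6 hr pre-incubation. They then incubate 16 hr at 37C/5% CO2, and fluorescence from LiveBLAzer B/G substrate is measured after 2 hours at room temperature.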

The target is the same in assay [13]. Description: qHTS assay to identify small molecule antagonists of the estrogen receptor beta (ER-beta) signaling pathway (AID 1259378; active = well fitted inhibition curve with a large enough effect in the signal ratio in the repeat runs, not every such curve was filed as active; the % refers to the signal ratio). The procedure, abridged: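 Antagonist mode: compounds added to beta-lactamase reporter HEK293T ER-beta-UAS cells stimulated with E2 (1nM final), 16 hr at 37C. LiveBLAzer B/G FRET substrate, 2 hours room temperature, fluorescence read-out.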

The nature of assay [14]: qHTS assay to identify small molecule agonists of the estrogen receptor beta (ER-beta) signaling pathway - cell viability counter screen (AID 1259380). Also: nearly all actives have a fitted effect of over 30% in size. Also: potency is read from the fitted curve at half-maximal effect. Put shortly:
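Steps: plate ER-beta-UAS-bla HEK293T cells, rest 6 hr; add compounds in DMSO; incubate 16 hr at 37C, 5% CO2; add FRET substrate 2 hr; add CellTiter-Glo, wait 30 min at room temperature; read luminescence.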

Assay [15] is described as follows: qHTS assay to identify small molecule HDAC inhibitors - cell viability counter screen (AID 1259365). Put shortly:
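Measured quantity is CellTiter-Glo luminescence from wild-type HCT-116 cells after compound incubation of 2hr at 37C, 5% CO2; reagent developed 30min at room temperature.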

Assay [16] in a line: qHTS assay to identify small molecule antagonists of the sonic hedgehog signaling (Shh) pathway (AID 1259369; calls by dose curve; also: nearly all actives have a fitted effect of over 45% in size; also: potency is read from the fitted curve at half-maximal effect). Put shortly: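 Stable Gli1-Luc reporter NIH/3T3 clone; quantitative HTS in stimulated mode with conditioned medium. Luminescence measured after 24hr compound treatment at 37 C.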
Assay [17] is described as follows: qHTS assay to identify small molecule agonists of the androgen receptor (AR) signaling pathway in the presence of an antagonist - cell viability counter screen (AID 1259379).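 Also: MDA-kb2 human breast cancer cells carrying an MMTV luciferase reporter; series mostly up to about 92 µM; nearly all actives have a fitted effect of over 25% in size.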 The procedure, abridged:
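Nilutamide-containing (3.0uM final) MDA-kb2 cultures, 3,000 cells/well, were treated with compounds across 15 concentrations. After 16 hr at 37C with no CO2, cell viability was determined by CellTiter-Fluor fluorescence in the luciferase assay wells.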

Assay [18] concerns the target Androgen receptor (Homo sapiens) (UniProt P10275). Put plainly: qHTS assay to identify small molecule antagonists of the androgen receptor (AR) signaling pathway using the MDA cell line in the presence of 0.5 nM R1881 (AID 1259243). Also: nearly all actives have a fitted effect of over 50% in size. The procedure, abridged: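 Antagonist mode quantitative HTS in MDA-kb2 MMTV-luciferase cells, agonist R1881 at 0.5 nM final, 16 hr exposure at 37C and 0% CO2, luminescent detection.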

Assay [19] shares this target. Put plainly: qHTS assay to identify small molecule agonists of the androgen receptor (AR) signaling pathway in the presence of an antagonist (AID 1259381; calls by dose curve; also: nearly all actives have a fitted effect of over 15% in size). The procedure, abridged: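 Reporter-gene luminescence from MDA-kb2 cells exposed 16hr at 37C (0% CO2) to 15-point compound titrations with 3.0uM final nilutamide as AR antagonist.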

For seven compounds, Potency and outcome results are on record in PubChem BioAssay (Tox21).

SMILES strings stand for the structures. A number with no mark means an inactive call. Records with an inconclusive call do not appear. The source made the active and inactive calls. Unless noted, calls follow the shape of the dose curve; as a rule, active = well fitted curve in the direction sought with a large enough effect in the repeat runs; inconclusive = weak or mixed curves; inactive = no such curve, though single readings can be large; an effect the other way counts as inactive or inconclusive.

Androgen receptor (Homo sapiens), sequence (P10275 whole entry, looked up): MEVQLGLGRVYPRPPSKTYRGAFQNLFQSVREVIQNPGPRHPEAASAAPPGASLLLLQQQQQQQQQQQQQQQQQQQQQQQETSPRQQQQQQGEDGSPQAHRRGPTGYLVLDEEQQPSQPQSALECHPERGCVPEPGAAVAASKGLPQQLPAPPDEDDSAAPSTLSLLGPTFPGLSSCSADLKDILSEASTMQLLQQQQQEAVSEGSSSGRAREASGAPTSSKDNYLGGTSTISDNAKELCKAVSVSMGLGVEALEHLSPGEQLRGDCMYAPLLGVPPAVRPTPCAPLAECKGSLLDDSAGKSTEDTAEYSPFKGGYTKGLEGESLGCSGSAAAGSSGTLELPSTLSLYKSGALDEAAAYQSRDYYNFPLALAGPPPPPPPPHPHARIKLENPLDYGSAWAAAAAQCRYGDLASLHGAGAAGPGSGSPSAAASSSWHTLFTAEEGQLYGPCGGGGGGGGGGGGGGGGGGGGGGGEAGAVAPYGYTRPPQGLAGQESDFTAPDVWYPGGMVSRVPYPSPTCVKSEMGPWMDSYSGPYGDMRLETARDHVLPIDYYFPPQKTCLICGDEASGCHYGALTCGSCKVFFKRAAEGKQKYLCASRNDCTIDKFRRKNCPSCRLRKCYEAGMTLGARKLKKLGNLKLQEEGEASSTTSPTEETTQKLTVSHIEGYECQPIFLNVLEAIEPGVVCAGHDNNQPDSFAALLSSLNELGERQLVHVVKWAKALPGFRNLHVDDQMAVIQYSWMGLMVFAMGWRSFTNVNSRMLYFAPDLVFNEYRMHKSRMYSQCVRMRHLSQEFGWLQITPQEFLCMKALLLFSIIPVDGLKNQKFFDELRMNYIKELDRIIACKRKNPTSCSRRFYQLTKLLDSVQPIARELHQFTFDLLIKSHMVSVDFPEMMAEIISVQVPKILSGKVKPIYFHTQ
Estrogen receptor (Homo sapiens), sequence (P03372 whole entry, looked up): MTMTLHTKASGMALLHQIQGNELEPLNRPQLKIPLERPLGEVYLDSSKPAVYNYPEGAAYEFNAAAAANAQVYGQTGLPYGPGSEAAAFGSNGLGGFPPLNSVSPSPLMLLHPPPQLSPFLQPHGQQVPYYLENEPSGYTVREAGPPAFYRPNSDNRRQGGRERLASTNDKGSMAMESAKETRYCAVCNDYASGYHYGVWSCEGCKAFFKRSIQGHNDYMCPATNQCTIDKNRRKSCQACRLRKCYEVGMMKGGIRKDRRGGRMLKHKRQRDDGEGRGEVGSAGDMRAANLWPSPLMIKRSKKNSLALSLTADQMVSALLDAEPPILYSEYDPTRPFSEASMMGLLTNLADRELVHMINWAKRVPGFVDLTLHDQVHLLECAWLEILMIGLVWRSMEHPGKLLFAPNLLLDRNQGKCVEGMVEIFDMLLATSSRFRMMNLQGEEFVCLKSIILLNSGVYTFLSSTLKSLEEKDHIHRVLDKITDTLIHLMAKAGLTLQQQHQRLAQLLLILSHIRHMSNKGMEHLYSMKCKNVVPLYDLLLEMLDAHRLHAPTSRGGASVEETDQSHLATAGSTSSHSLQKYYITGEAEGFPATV
Estrogen receptor beta (Homo sapiens), sequence (Q92731 whole entry, looked up): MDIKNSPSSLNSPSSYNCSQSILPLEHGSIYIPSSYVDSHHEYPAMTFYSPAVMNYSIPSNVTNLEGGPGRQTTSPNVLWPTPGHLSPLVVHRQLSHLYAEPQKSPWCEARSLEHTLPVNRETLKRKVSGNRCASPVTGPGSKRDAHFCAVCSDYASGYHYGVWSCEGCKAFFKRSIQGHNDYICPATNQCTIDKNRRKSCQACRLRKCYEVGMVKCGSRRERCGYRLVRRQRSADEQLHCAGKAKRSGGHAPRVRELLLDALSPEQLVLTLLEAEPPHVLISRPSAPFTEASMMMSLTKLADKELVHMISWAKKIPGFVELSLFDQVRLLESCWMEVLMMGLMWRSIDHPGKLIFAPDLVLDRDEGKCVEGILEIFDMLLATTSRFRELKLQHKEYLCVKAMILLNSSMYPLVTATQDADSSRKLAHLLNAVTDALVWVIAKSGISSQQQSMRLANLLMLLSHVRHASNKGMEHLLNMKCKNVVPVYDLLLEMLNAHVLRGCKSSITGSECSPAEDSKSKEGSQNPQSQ

As for `CCOC(=O)[C@H](C)O`, the Potency entry in assay [1], in [2], in assay [3], in assay [4], in assay [5] and in assay [6] was “inactive” throughout. Further, the Potency result in assay [7], in assay [8], in assay [9], in [10], in [11] and in [13] was “inactive” throughout. In addition, in [14], the Potency result was “inactive”. In addition, the call in [12] was inactive.
As to `O=C1OC(=O)c2cc(-c3ccc4c(c3)C(=O)OC4=O)ccc21`, the Potency entry in assay [1], in [2], in assay [3], in [4], in [5] and in assay [6] was “inactive” throughout. For the same compound, the Potency result in [7], in assay [8], in assay [15], in assay [11], in assay [17] and in [14] was “inactive” each time. Also, the Potency in assay [16] was 17.2 µM (active). Moreover, the compound was called inactive in assay [12].
For `C=C1CC[C@H]2O[C@]2(C)CC[C@@H]2[C@@H]1CC2(C)C`, the Potency in assay [1] was 49 µM (active). Moreover, the Potency entry in [2], in assay [3], in assay [4], in [6], in assay [18] and in [7] was “inactive” each time. Further, the Potency entry in [8], in assay [15], in assay [9], in [10], in assay [11] and in [16] was “inactive” in each case. Besides, the Potency entry in assay [13] and in [19] was “inactive” in each case. Also, the result in assay [12] was inactive.
For the compound `CCCC(C)C=O` (stereo not drawn), the Potency entry in assay [1], in assay [2], in assay [3], in [4], in assay [5] and in assay [6] was “inactive” in each case. In addition, the Potency result in assay [7], in [8], in [15], in assay [9], in assay [10] and in assay [11] was “inactive” throughout. Besides, the Potency result in [16], in assay [13], in assay [17] and in assay [14] was “inactive” throughout. Further, the result in [12] was inactive.
Consider `Cc1ccc2nc(-c3ccc(N)cc3)sc2c1S(=O)(=O)O`, for which the Potency entry in [1], in [2], in assay [3], in assay [4], in assay [6] and in assay [18] was “inactive” each time. In addition, the Potency result in [7], in assay [15], in [9], in assay [10], in [16] and in [17] was “inactive” throughout. In addition, the Potency entry in [14] is “inactive”. Besides, the Potency in assay [8] is 3.8 µM (active); in assay [11], 1.9 µM (active).
For `O=c1[nH]cccc1O`, the Potency entry in assay [1], in assay [2], in assay [3], in assay [4], in assay [5] and in [6] was “inactive” throughout. Also, the Potency entry in assay [7], in [8], in [9], in assay [10], in assay [11] and in assay [16] was “inactive” in each case. Besides, the Potency result in assay [13] and in assay [17] was “inactive” in each case. Also, the outcome in assay [12] was inactive.
With `c1ccc(-c2ccccc2-c2ccccc2)cc1`, the Potency entry in [1], in assay [2], in assay [3], in [4], in [5] and in [6] was “inactive” in each case. Also, the Potency entry in assay [8], in [15] and in assay [11] was “inactive” throughout. Besides, the values for the Potency in assay [10], in assay [16] and in assay [14] were 43.3 µM (active), 15.4 µM (active) and 68.6 µM (active), respectively.
